# Screening data: PubChem, National Center for Advancing Translational Sciences (NCATS)
# D3 ag: agonists of human D3 dopamine receptor | P35462 | D3R DiscoveRx beta-arrestin cells, luminescence, 90 min | max activation, % | 410,000 compounds, 0.58% hits; in the data active means max activation above about 30%; further: 0% is about no effect
# Target sequence (P35462 whole entry, looked up): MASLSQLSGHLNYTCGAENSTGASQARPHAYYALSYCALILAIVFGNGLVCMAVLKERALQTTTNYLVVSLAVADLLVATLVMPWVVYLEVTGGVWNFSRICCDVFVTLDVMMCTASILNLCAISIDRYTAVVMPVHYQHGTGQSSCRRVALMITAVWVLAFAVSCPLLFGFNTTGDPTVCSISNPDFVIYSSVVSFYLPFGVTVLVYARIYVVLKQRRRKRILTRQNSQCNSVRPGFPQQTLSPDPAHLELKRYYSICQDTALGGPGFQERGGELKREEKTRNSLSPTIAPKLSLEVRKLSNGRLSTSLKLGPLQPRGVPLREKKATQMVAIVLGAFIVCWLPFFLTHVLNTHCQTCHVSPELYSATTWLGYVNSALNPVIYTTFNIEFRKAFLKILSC
#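 Cells at 1500/well, incubated overnight, then treated with pinned compounds (dopamine as control) for 90 min at 37 degrees C. DiscoveRx reagent added for 30 - 60 minutes at room temperature; luminescence read.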
# IL1B secr inh: blocks inflammasome-driven IL-1 beta release. 360,000 compounds, 4.7% hits. activity change, % at 57.5 µM. THP-1 LPS/ATP IL-1B secretion, AlphaLISA, 16 h; stronger effect = lower value; in the data active means activity change below about -50%; inconclusive means mostly about -30% to -49%; further: on the % scale 0 is the no-effect control and ±100 the full control effect
#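 THP-1 cells pretreated 1 hr with compounds (up to 57.5 uM final), then stimulated with LPS (250 ng/mL final) plus ATP (1.25 mM final); secreted IL-1B measured by AlphaLISA after 16 hr, decreased signal indicating inhibition.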
# ClpP mod: qHTS Assay for Activators of ClpP; ATP-dependent Clp protease proteolytic subunit (Bacillus subtilis (strain 168)), P80244; purified B. subtilis ClpP, FRET peptide cleavage, 20 min; Potency, µM (top dose mostly 57.5 µM), for the others: top-dose activity change, negative = active; 340,000 compounds, 1.9% hits; AID 651965, 2013; active means well fitted falling curve with a large enough effect; inconclusive means small, poorly fitted or top-dose-only effect; inactive means no such curve, though single readings can be large or run the other way; further: potency means the concentration at half of the fitted maximal effect; the source files actives as falling curves though it sought activators and does not explain the sign; nearly all actives have a fitted effect of over 65% in size
# Target sequence (P80244 whole entry, looked up): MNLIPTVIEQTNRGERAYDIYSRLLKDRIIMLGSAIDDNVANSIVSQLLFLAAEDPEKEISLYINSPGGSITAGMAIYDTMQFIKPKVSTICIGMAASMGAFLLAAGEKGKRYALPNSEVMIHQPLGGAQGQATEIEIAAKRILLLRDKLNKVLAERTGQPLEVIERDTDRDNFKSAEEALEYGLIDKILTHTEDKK
#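 FRET quenching reversal measured ClpP activation: 10 microg/mL B. subtilis ClpP at pH 8 with the FRET-FV decapeptide, read at 430 nm after 320 nm excitation. The 20-min minus 0-min signal was scaled between DMSO/no-enzyme wells and ADEP (5.8 microM final).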
# TDP1 cell noCPT: qHTS for Inhibitors of human tyrosyl-DNA phosphodiesterase 1 (TDP1): qHTS in cells in absence of CPT | DT40 Tdp1-/- hTDP1 cells, no CPT, ATP luminescence, 48 h | Potency, µM (titrated, usually from 46.2 µM), without a hit: at the highest dose activity change, negative = growth inhibition, actives largely listed as inhibitors | 420,000 compounds, 15% hits | AID 686978, 2013; further: potency means the concentration at half of the fitted maximal effect; on the % scale 0 is the no-effect control and ±100 the full control effect; nearly all actives have a fitted effect of over 55% in size
#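 Luminescent ATP content (CellTiter-Glo) served as the growth readout. Knockout chicken DT40 cells expressing human TDP1 were exposed to compounds without camptothecin for a minimum 48 hr at 37 °C.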
# D3 antag: D3 dopamine receptor (human) antagonism. 360,000 compounds, 2.5% hits. max response, negative = inhibition, %. D3R cells, DiscoveRx beta-arrestin luminescence, antagonist mode; stronger effect = lower value. AID 652054; in the data active means max response below about -50%; inconclusive means no clear call, values can overlap the other calls; further: on the % scale 0 is the no-effect control and ±100 the full control effect
#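 Cells plated overnight at 1500 cells/well, then exposed to library compounds with dopamine controls for 90 minutes at 37 degrees C. DiscoveRx reagent added for 30–60 minutes at room temperature; luminescence read, quantitative HTS format.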
# DT40 TDP1 CPT: growth inhibition of DT40 Tdp1-/-;hTDP1 cells with camptothecin (screen for TDP1 inhibitors) | chicken DT40 Tdp1-/-;hTDP1 cells + 20 nM CPT, ATP luminescence, 48 h | Potency, µM (series often up to 46.2 µM), for the others: top-dose activity change, negative = growth inhibition, actives largely listed as inhibitors | 420,000 compounds, 12% hits | AID 686979; further: potency means the concentration at half of the fitted maximal effect; on the % scale 0 is the no-effect control and ±100 the full control effect; nearly all actives have a fitted effect of over 55% in size
#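 Chicken DT40 Tdp1-/- cells stably complemented with human TDP1 were seeded at 400 cells/well in medium containing 20 nM camptothecin, exposed to pin-transferred compounds, and grown at 37 °C for at least 48 hr. Viability was read as ATP luminescence.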
# An asterisk follows results filed as active; u = inconclusive; x = not tested or not shown; [ ] = remark or other dose. Shown are actives, neighbours in structure and some others; about 21% of the full set was active somewhere. Unless noted, the call rests on the fitted dose curve; in most records, active means well fitted inhibition curve with a large enough effect; inconclusive means small, poorly fitted or top-dose-only effect; inactive means flat fitted curve, though single readings scatter.
SMILES,D3 ag,IL1B secr inh,ClpP mod,TDP1 cell noCPT,D3 antag,DT40 TDP1 CPT
Cc1c(C(=O)NCCN2CCC(c3ccccc3)CC2)cnn1-c1nccc(-c2cccs2)n1,x,x,x,u,x,8%[9.04 µM]
CC1=C(C(=O)OCC2CCCO2)C(c2ccccc2OC(C)C)C2=C(CC(c3ccco3)CC2=O)N1 (centres undefined),-2,-10,u,u,-21,-30%
O=C(N/N=C/c1ccc(OC(=O)c2ccccc2)cc1)c1ccc(CN2CCOCC2)cc1,5,8,1%,12µM*,7,u
CC12CCC(=O)N1C(C(=O)Nc1nc3ccc(S(C)(=O)=O)cc3s1)CS2 (centres undefined),1,-1,-1%,21%,-8,-1%
CCOC(=O)C1=NN(c2ccccc2)C2(S1)SC(C(C)=O)=C(C)N2c1ccccc1 (centres undefined),-7,-20,-2%,15µM*,-15,u
COc1ccc(OC)c(CNc2sc3c(c2C(=O)Nc2cc(OC)ccc2OC)CCCC3)c1,-6,x,-9%,u,x,u
CC(C)C[C@@H](CO)N1CCN(CC(C)C)CCC1=O,2,6,1%,-14%,1,4%
Cc1cc(N2C(=O)CC(N3CCN(C(c4ccccc4)c4ccccc4)CC3)C2=O)no1 (centres undefined),-5,14,2%,-10%,-55*,-28%
O=C(O)C1=CCNCC1,2,-14,-1%,20%,8,-1%
Cc1ncnc(N)c1CCCNc1ccccc1,1,5,-6%,u,-5,7%
OCCNc1ncnc2c1ncn2[C@H]1CN(Cc2ccncc2)C[C@@H](CO)O1,6,-89*,-1%,2%,24,-8%
Cc1ccc(NC(=O)CCNC(=O)c2ccc(Br)cc2)cc1S(=O)(=O)N1CCCCCC1,-5,6,0%,16µM*,-5,u
Cc1ccccc1-n1c(SCC(=O)N2CCN(c3ccccn3)CC2)nnc1N1CCOCC1,3,6,58%,-13%,0,1%
Cc1cc(C(F)F)n2nc(C(=O)Nc3ccc(F)cc3F)nc2n1,4,-13,0%,8%,-54*,8%
CC1CCN(CCCCOc2cccc(C(C)C)c2)CC1,-20,-20,-1%,u,-108*,16µM*
O=C(NC1CCCC1)C1CCN(C(=O)c2cc(Cl)ccc2Cl)CC1,2,34,x,3%,7,5%
COc1ccc2c(CNCCc3ccc(SC)cc3)c(C(=O)O)n(Cc3ccc(F)cc3)c2c1,-1,x,-12%,12µM*,x,16µM*
COc1cc(C(F)(F)F)c(C(=O)N(C)Cc2cc(Cl)cc(Cl)c2)cn1,7,15,0%,15µM*,7,u
OCCN(CCO)c1ccc(/C=C/c2ccnc3ccccc23)cc1,x,x,-13%,14µM*,x,8.9µM*
COC(=O)C1C/C(=N/NS(=O)(=O)c2ccc(C)cc2)CS1 (centres undefined),-3,14,-9%,18%,-2,-5%
CCCNC(=O)c1ccc(COc2ccc(CCC)cc2OC)o1,8,u,x,15µM*,-28,u
CCOC(=O)c1cc(-c2ccc(OC)cc2)n(CCC(=O)NC2CCCCC2)c1C,-18,x,0%,16µM*,x,21µM*
CC(=O)c1ccc(NC(=O)CCn2cccn2)cc1,5,x,-1%,0%,x,27%
COc1ccc(C2(c3ccc(OC)cc3)NC(=O)N(CC(=O)N(C)C)C2=O)cc1,6,17,x,-9%,3,0%
COc1ccc(CCNC(=O)c2ccc(CS(=O)Cc3ccc(Cl)cc3)o2)cc1OC (centres undefined),1,12,1%,u,6,u
SMILES,D3 ag,IL1B secr inh,ClpP mod,TDP1 cell noCPT,D3 antag,DT40 TDP1 CPT
CC[n+]1ccc(C)c2cc(SC(F)(F)F)ccc21,-6,22,x,u,-1,u
CCN(CC)c1ccc2cc(-c3nc(-c4cccs4)no3)c(=O)oc2c1,1,x,u,u,x,u
Oc1ccc(/C=N/Nc2ccnc3cc(Cl)ccc23)c(O)c1,-5,u,0%,u,20,u
Cc1cc(-c2nc3ncccc3o2)ccc1NC(=O)c1ccc([N+](=O)[O-])o1,6,-1,x,2%,13,-4%
O=C(Nc1ccccc1Cl)N(Cc1nc2ccccc2c(=O)[nH]1)Cc1cccs1,0,-2,-15%,u,-4,u
CC(=O)C1=C(C)Nc2ncnn2C1c1ccc(O)cc1 (centres undefined),2,15,-1%,16%,-4,2%
COC(=O)C1=C(C)N(c2ccc(C)c(C)c2)/C(=C/c2cccs2)C1=O,-12,2,-1%,16µM*,-20,16µM*
CCOc1cc(-c2cc(-c3ccc(C)cc3)nc(N)c2C#N)ccc1O,-1,18,-23%,21µM*,14,u
O=C(CN1CCCC1)Nc1ccc(F)cc1,-11,8,x,-21%,-13,7%
O=C(N/N=C/c1ccccc1O)C1SCCCS1,6,226,-24%,6.5µM*,5,12µM*
COc1ccc(CCNC(=O)CCNC(=O)N2CC(=O)Nc3ccccc32)cc1,2,19,0%,-1%,1,u
COC(=O)COc1cccc(NC(=O)c2cc(OC)cc(OC)c2)c1,-6,-100*,x,-13%,5,3%
Cc1ccc(C2c3cccn3CCN2S(=O)(=O)c2ccc([N+](=O)[O-])cc2)cc1 (centres undefined),5,x,-5%,18µM*,x,u
CCOC(=O)c1cc(OC(=O)c2ccccc2F)n(-c2ccccc2)n1,7,x,-4%,x,x,x
CC(=O)c1ccc(OCC(=O)N2CCN(S(=O)(=O)c3ccc(C)cc3C)CC2)cc1,7,0,0%,u,9,u
Cc1ccc(-c2nc3scc(CCNC(=O)Cc4ccc(Cl)cc4)n3n2)cc1,12,x,3%,18µM*,x,15µM*
Cc1cc(C(=O)NC2CCCc3c2cnn3-c2ccc(C)c(C)c2)no1 (centres undefined),-2,23,-3%,u,7,15µM*
COc1cccc(CN2CCC3(CCC(CNC(=O)c4ccccc4)O3)CC2)c1 (centres undefined),x,x,x,4%,x,-6%[9.04 µM]
CC(=O)c1cc(CN2CCN(CCC(C)C)C(CCO)C2)cs1 (centres undefined),-12,7,-1%,u,2,16µM*
